Screening data deposited in PubChem BioAssay by National Center for Advancing Translational Sciences (NCATS).
Only some compounds are listed: those with a hit (about 8% of all), similar ones and a draw of the others.
FMDV antiviral = blocks foot and mouth disease virus; actives 1.2% (n = 410,000); FMDV antiviral cell-based qHTS; Potency, µM (series often up to 57.9 µM), actives largely listed as inhibitors; calls by dose curve; tested in HEK293T cells; further: read-out not given here; nearly all actives have a fitted effect of over 45% in size
HCMV antiviral = blocks human cytomegalovirus replication | activity change, negative = inhibition, % at 57.5 µM | HFF cells, HCMV-luciferase reporter, 72 h; active compounds read low | actives 4.5% (n = 410,000); in the data active means activity change below about -60%; inconclusive means no clear call, values can overlap the other calls; inactive means above about -39%
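Inhibition of viral replication was scored as loss of reporter luminescence in HFFs infected with HCMV-luciferase (MOI 1 PFU/cell) for 72 h; compounds tested at 2 doses, normalized to buffer and Salinomycin controls.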
SARS PLpro yeast-1 = inhibitors of SARS-CoV papain-like protease in yeast; S. cerevisiae expressing SARS-CoV PLpro, growth rescue; Potency, µM (highest dose often 32.9 µM), most hits filed as activators; actives 0.19% (n = 330,000); AID 485353; calls by dose curve; further: nearly all actives have a fitted effect of over 55% in size
Lassa entry inh = inhibitors of Lassa virus binding or cell entry; Lassa virus pseudotype entry inhibition, cell reporter; Potency, µM (titrated, usually from 37.9 µM), hits mostly inhibitors; actives 1.2% (n = 300,000); AID 540256; calls by dose curve; tested in HEK293 cells; further: nearly all actives have a fitted effect of over 50% in size
MARV entry inh = Marburg virus entry inhibition. AID 540276. Potency, µM (top dose mostly 37.8 µM), actives largely listed as inhibitors. actives 1.8% (n = 300,000). Marburg virus pseudotyped entry inhibition, cell reporter; calls by dose curve; tested in HEK293 cells
HCV inhibitor = blocks hepatitis C virus | Huh7.5.1 HCVcc-Cre infection, luciferase reporter, 44 h | Potency, µM (series often up to 41.8 µM), most hits filed as inhibitors | actives 3.4% (n = 340,000) | AID 651820; active means well fitted inhibition curve with a large enough effect; inconclusive means small, poorly fitted or top-dose-only effect, or another doubt; inactive means no such curve, though single readings can be large or run the other way
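A cell-based infection assay in which seeded cells (1,000 per well) receive test compound after 4 h, are inoculated with HCVcc-Cre at approximately 0.5 moi, and are incubated 44 h before luminescence detection.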
SARS PLpro yeast-2 = Inhibits SARS-CoV PLP in yeast, hit validation; shares compounds with SARS PLpro yeast-1; yeast expressing SARS-CoV PLpro, growth phenotype rescue; calls only; actives 19% (n = 1,000); AID 652038; call rule not given here
Large screens that a line does not name were inactive (follow-up assays come after a bar, where shown).

Cc1nc2c(c(C)c1CCC(=O)NCc1ccccc1)c(=O)n(C)c(=O)n2C	Lassa entry inh inconclusive (no result: SARS PLpro yeast-1, HCV inhibitor)
COC(=O)c1cc(S(=O)(=O)NCc2ccccc2Cl)c[nH]1	none (no result: HCMV antiviral, Lassa entry inh, MARV entry inh)
CN(C(=O)COC(=O)Cc1ccc(Cl)cc1)C1CCCCC1	SARS PLpro yeast-1 inconclusive | SARS PLpro yeast-2 inactive
COc1ccc(-n2c(SCC(=O)N3CCC(C)CC3)nc3c([nH]c4ccccc43)c2=O)cc1	none (no result: SARS PLpro yeast-1, MARV entry inh, HCV inhibitor)
Cc1ccc([N+](=O)[O-])cc1S(=O)(=O)Nc1cccc(-c2ccc(N3CCCC3)nn2)c1	SARS PLpro yeast-1 11µM | SARS PLpro yeast-2 inactive
NC(=NCCc1ccccc1)NS(=O)(=O)c1ccc(F)cc1	SARS PLpro yeast-1 inconclusive, MARV entry inh inconclusive | SARS PLpro yeast-2 inactive
COc1ccc(Cn2c(=O)[nH]c3cc(C(=O)N4CCN(Cc5ccccc5)CC4)ccc3c2=O)cc1	FMDV antiviral 14.1µM, HCMV antiviral -63.0, MARV entry inh inconclusive, HCV inhibitor inconclusive
CNCCNS(=O)(=O)c1cccc2cnccc12	MARV entry inh inconclusive (no result: HCMV antiviral, SARS PLpro yeast-1, HCV inhibitor)
O=C(Cn1ncc2c([nH]c3ccccc32)c1=O)NCCCN1CCN(c2ccc(F)cc2)CC1	FMDV antiviral inconclusive (no result: SARS PLpro yeast-1, MARV entry inh, HCV inhibitor)
Cc1c(C(=O)NC(=S)Nc2ccccc2N2CCCC2)cccc1[N+](=O)[O-]	FMDV antiviral inconclusive, SARS PLpro yeast-1 7.1µM, HCV inhibitor 3.5µM | SARS PLpro yeast-2 active
COc1ccc(CN2CCOc3ccc(CN4CCC(Oc5cccnc5)CC4)cc3C2)cc1C	none (no result: HCMV antiviral, SARS PLpro yeast-1, Lassa entry inh, MARV entry inh, HCV inhibitor)
O=S1(=O)N=C(N/N=C/c2ccccn2)c2ccccc21	SARS PLpro yeast-1 22µM, Lassa entry inh inconclusive | SARS PLpro yeast-2 active
Cc1cccc(C)c1NC(=O)Cn1c(=O)c(N2CCCCC2)c(N)n(C)c1=O	SARS PLpro yeast-1 11µM | SARS PLpro yeast-2 inactive
COc1ccc2oc(C(=O)OCC(=O)N(C)CC(=O)Nc3ccc(F)cc3)c(C)c2c1	SARS PLpro yeast-1 inconclusive | SARS PLpro yeast-2 inactive
O=C(c1n[nH]c2c1CCCC2)N1CCOc2ccc(C(O)C(c3ccccc3)c3ccccc3)cc2C1 (centres undefined)	none (no result: HCMV antiviral, SARS PLpro yeast-1, Lassa entry inh, MARV entry inh, HCV inhibitor)
COCC(O)CNc1ccccc1 (centres undefined)	SARS PLpro yeast-1 inconclusive, Lassa entry inh inconclusive | SARS PLpro yeast-2 inactive
Cc1ccc(NC(=O)Nc2ccc3c(c2)OCO3)c(OC(F)F)c1	none
CNC(=O)c1cnc(-c2ccccc2)nc1-c1ccccc1	none
CCOC(=O)c1ccc(NC(=O)Cn2nc(C)c3nn(-c4ccc(Cl)cc4)c(C)c3c2=O)cc1	none (no result: SARS PLpro yeast-1, MARV entry inh, HCV inhibitor)
COc1cc(NC(=O)CCc2nc3cccnc3n2Cc2cccs2)cc(OC)c1OC	FMDV antiviral inconclusive, MARV entry inh inconclusive (no result: SARS PLpro yeast-1, HCV inhibitor)
CC1CN(C(=O)c2ccc(Cl)c(S(=O)(=O)NCc3ccco3)c2)CC(C)O1 (centres undefined)	none (no result: Lassa entry inh, MARV entry inh)
COc1ccc(NC(=O)c2cc3c(=O)n(Cc4ccco4)ccc3nc2C)c(OC)c1	HCMV antiviral inconclusive (no result: SARS PLpro yeast-1, MARV entry inh, HCV inhibitor)
CCOc1cc(N2CCOCC2)c(OCC)cc1NC(=O)COc1ncnc2ccccc12	HCV inhibitor inconclusive
CCS(=O)(=O)NCc1c(C)ncc2c1CCN(C(=O)c1csc(-c3cccs3)n1)C2	none (no result: HCMV antiviral, SARS PLpro yeast-1, Lassa entry inh, MARV entry inh, HCV inhibitor)
Cc1nn2c(NCCCN(C)C)c3c(nc2c1-c1ccccc1)CCC3	HCV inhibitor inconclusive
CC(C)C[C@H]1CN([C@@H](Cc2ccc(O)cc2)CN2CCC[C@@H]2CN2C(=S)NC[C@@H]2Cc2ccccc2)C(=S)N1CC1CCCCCC1	none (no result: SARS PLpro yeast-1, Lassa entry inh, MARV entry inh, HCV inhibitor)
N=c1c2c(-c3ccccc3)c(-c3ccccc3)n(Cc3ccccc3)c2ncn1CCO	FMDV antiviral inconclusive, HCMV antiviral inconclusive, Lassa entry inh inconclusive, MARV entry inh inconclusive, HCV inhibitor inconclusive
CC(C)c1nc(N2CCOCC2)c(C#N)c2c1CCCC2	FMDV antiviral inconclusive, HCMV antiviral inconclusive, MARV entry inh inconclusive, HCV inhibitor 7.1µM
Cc1ccc(NC(=O)Cn2c(C)cc(C)c(C#N)c2=O)cc1F	none (no result: SARS PLpro yeast-1, MARV entry inh, HCV inhibitor)
CCc1cccc(CC)c1NC(=O)C1CN(S(=O)(=O)c2ccccc2)CCN1S(=O)(=O)c1ccccc1 (centres undefined)	MARV entry inh inconclusive, HCV inhibitor 13µM
O=C(Nc1ccccc1)Nc1ccc(Cl)c([N+](=O)[O-])c1	HCMV antiviral inconclusive, Lassa entry inh inconclusive, MARV entry inh inconclusive, HCV inhibitor 13µM
